Data taken from PubChem BioAssay.
A number with no mark means an inactive call. For part of these data: Entries with a potency or affinity are not part of this list. Activity calls are given as the source filed them. Unless noted, no cut-off is given here; in the data, nearly all actives have IC50 up to about 0.98 µM.

Target: 6-phosphogluconate dehydrogenase, decarboxylating (Homo sapiens) (UniProt P52209)
Assay: 6PGD enzyme inhibitors, primary screen, biochemical, human, recombinant enzyme, NADPH absorbance (AID 1159550;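 active = at least 20% inhibition of 6-phosphogluconate dehydrogenase activity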)
Settings: recombinant 6PGD, NADPH absorbance 341 nm; at 10 µM; hits give high values

Chain of 6-phosphogluconate dehydrogenase, decarboxylating (Homo sapiens) (P52209 whole entry, looked up): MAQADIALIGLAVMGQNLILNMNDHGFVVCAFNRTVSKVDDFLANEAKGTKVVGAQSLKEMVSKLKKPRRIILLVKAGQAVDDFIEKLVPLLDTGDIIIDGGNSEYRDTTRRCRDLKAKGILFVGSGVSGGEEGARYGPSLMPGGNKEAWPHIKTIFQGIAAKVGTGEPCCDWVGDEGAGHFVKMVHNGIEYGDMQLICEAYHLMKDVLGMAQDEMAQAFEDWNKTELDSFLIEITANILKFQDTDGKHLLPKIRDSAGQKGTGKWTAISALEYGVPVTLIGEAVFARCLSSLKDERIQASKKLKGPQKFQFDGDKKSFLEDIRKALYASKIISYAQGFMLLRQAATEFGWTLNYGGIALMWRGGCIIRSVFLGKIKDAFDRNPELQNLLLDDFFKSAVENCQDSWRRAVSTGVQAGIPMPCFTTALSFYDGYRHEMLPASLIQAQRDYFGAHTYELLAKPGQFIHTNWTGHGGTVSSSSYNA

| SMILES | inhibition [%] |
| --- | --- |
| COC(=O)[C@]1(C)CC[C@]2(C)CC[C@]3(C)C4=CCc5c(cc(O)c(O)c5C)[C@]4(C)CC[C@@]3(C)[C@@H]2C1 | 5.04 |
| C[C@@H]1[C@H](O)[C@@H](C)/C=C/C=C/CC/C=C/C=C/C=C/C=C/C(O[C@H]2O[C@H](C)[C@@H](O)[C@H](N)[C@@H]2O)CC2O[C@](O)(CC(O)C(O)CCC(O)CC(O)CC(O)CC(=O)O[C@H]1C)CC(O)C2C(=O)O (stereo partly specified) | 8.65 |
| COC(=O)COc1cc(Cl)c(Cl)cc1Cl | -16.9 |
| NNCc1cccc(O)c1 | 15.8 |
| C[C@H]1CC[C@]2(NC1)O[C@H]1C[C@H]3[C@@H]4CC[C@H]5C[C@@H](O)CC[C@]5(C)[C@H]4CC[C@]3(C)[C@H]1[C@@H]2C | -31.5 |

Target: Calcium-dependent protein kinase 1 (Plasmodium falciparum (isolate 3D7)) (UniProt P62344)
Sequence (P62344 whole entry, looked up): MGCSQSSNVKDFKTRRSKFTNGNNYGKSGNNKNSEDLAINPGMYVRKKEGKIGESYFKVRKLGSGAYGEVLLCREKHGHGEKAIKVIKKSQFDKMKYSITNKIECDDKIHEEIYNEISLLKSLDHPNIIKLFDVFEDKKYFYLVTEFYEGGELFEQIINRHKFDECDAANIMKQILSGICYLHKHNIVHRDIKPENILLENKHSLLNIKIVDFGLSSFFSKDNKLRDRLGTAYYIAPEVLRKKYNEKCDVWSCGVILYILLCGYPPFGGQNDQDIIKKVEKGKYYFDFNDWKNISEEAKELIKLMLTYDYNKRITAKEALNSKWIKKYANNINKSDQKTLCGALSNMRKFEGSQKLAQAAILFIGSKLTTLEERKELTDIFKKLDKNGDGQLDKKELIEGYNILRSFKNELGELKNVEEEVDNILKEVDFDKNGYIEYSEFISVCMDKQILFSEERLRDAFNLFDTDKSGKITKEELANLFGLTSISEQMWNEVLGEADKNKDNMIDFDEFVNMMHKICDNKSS
Assay: PfCDPK1 kinase inhibitors, biochemical, TCAMS library (AID 1159585);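 note: inhibitors leave more ATP so luminescence rises with inhibition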
Settings: recombinant PfCDPK1, Kinase-Glo ATP depletion luminescence

| SMILES | outcome |
| --- | --- |
| Cc1c2ccncc2c(C)c2c1[nH]c1ccccc12 | inactive |
| C=CC12CCN(CC1)C(C(O)c1ccnc3ccc(OC)cc13)C2 (stereo unspecified) | inactive |
| O=C(C=Cc1ccc(-c2ccccc2)cc1)NC1CCC(CN2CCC(c3c[nH]c4ccccc34)CC2)CC1 (stereo unspecified) | inactive |
| COC(=O)/C=C/C(=O)N[C@@H]1CC[C@@]2(O)[C@H]3Cc4ccc(O)c5c4[C@@]2(CCN3CC2CC2)[C@H]1O5 | inactive |
| COC(=O)c1ccc(CC(C)NCC(O)c2cccc(C(F)(F)F)c2)cc1F (stereo unspecified) | inactive |
| Cc1[nH]c2cc(Cl)ccc2c1C1=CCN(CCCCC2(C)C(=O)Nc3c(F)cccc32)CC1 (stereo unspecified) | inactive |
| Cc1c(C)c2c(c(C)c1O)CC[C@](C)(C(=O)N1CCC(CN3CCC(c4c[nH]c5ccccc45)CC3)CC1)O2 | inactive |
| CC[C@H]1CN2CC[C@@H]1C[C@H]2[C@H](O)c1cc[n+]([O-])c2ccc(OC)cc12 | inactive |

Target: Plasmodium falciparum protein kinase 6 (PK6, PF3D7_1337100) (UniProt Q8IDW1)
Sequence (Q8IDW1 1-305): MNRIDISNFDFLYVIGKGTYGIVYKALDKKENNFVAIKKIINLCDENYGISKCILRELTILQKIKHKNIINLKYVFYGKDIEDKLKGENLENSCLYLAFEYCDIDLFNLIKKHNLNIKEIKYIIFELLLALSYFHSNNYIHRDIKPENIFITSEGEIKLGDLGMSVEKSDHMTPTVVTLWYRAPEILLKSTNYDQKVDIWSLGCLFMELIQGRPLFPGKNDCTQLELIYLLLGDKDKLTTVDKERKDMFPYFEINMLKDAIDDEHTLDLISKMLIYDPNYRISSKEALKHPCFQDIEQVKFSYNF
Assay: PfPK6 kinase inhibitors, biochemical, TCAMS library (AID 1159586; call rule not given here)
Settings: recombinant PfPK6, Kinase-Glo ATP depletion luminescence

| SMILES | outcome |
| --- | --- |
| Cc1c2ccncc2c(C)c2c1[nH]c1ccccc12 | inactive |
| C=CC12CCN(CC1)C(C(O)c1ccnc3ccc(OC)cc13)C2 (stereo unspecified) | inactive |
| O=C(C=Cc1ccc(-c2ccccc2)cc1)NC1CCC(CN2CCC(c3c[nH]c4ccccc34)CC2)CC1 (stereo unspecified) | inactive |
| COC(=O)/C=C/C(=O)N[C@@H]1CC[C@@]2(O)[C@H]3Cc4ccc(O)c5c4[C@@]2(CCN3CC2CC2)[C@H]1O5 | inactive |
| COC(=O)c1ccc(CC(C)NCC(O)c2cccc(C(F)(F)F)c2)cc1F (stereo unspecified) | inactive |
| Cc1[nH]c2cc(Cl)ccc2c1C1=CCN(CCCCC2(C)C(=O)Nc3c(F)cccc32)CC1 (stereo unspecified) | inactive |
| Cc1c(C)c2c(c(C)c1O)CC[C@](C)(C(=O)N1CCC(CN3CCC(c4c[nH]c5ccccc45)CC3)CC1)O2 | inactive |
| CC[C@H]1CN2CC[C@@H]1C[C@H]2[C@H](O)c1cc[n+]([O-])c2ccc(OC)cc12 | inactive |
